Here are results for 13 compounds from PubChem BioAssay (NCATS).

Molecules are shown by their SMILES. Results filed as inconclusive are left out. Activity calls are given as the source filed them. Calls come from the whole dose curve; as a rule, active = well fitted inhibition curve with a large enough effect; inconclusive = small, poorly fitted or top-dose-only effect; inactive = flat fitted curve, though single readings scatter.

Assay in all cases: qHTS profiling for inhibitors of Plasmodium falciparum proliferation (AID 504749); note: nearly all actives have a fitted effect of over 60% in size
Details in all cases: P. falciparum in erythrocytes, SYBR Green DNA, 72 h; series mostly up to 28.7 µM
For orientation: In qHTS, concentration-response curves come from the screen itself.

The test system of experiment [1] is CP325. The gist of the method:
(§1)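 SYBR Green fluorescence (ex 485 nm, em 535 nm) reports parasite DNA after 72 h compound exposure of infected red cells at 0.3% parasitemia, 2.5% hematocrit; signal normalized to 0.29 uM artemisinin and vehicle wells.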

Experiment [2] has as its system CP329. The gist of the method:
as §1

The subject of experiment [3] is CP335. A digest of the protocol: as §1
The test system of experiment [4] is DFO2036. A digest of the protocol:
as §1

In experiment [5] the test system is DIV14. The gist of the method: as §1
Experiment [6] has as its system DIV17. The gist of the method:
as §1

Experiment [7] deals with DIV30. A digest of the protocol:
as §1

The test system of experiment [8] is Dd2. A digest of the protocol:
as §1

Experiment [9] relates to ECU. The gist of the method: as §1
The test system of experiment [10] is FAB9. A digest of the protocol: as §1
In experiment [11] the test system is GB4. A digest of the protocol:
as §1

Experiment [12] relates to HB3. The gist of the method: as §1
Experiment [13] relates to ICS. The gist of the method:
as §1

Experiment [14] relates to JCK. A digest of the protocol: as §1
Experiment [15] concerns N140. A digest of the protocol: as §1
In experiment [16] the test system is P93_24. The gist of the method:
as §1

Experiment [17] relates to P94_40. The gist of the method: as §1
The subject of experiment [18] is PAD. A digest of the protocol:
as §1

In experiment [19] the test system is PC15. The gist of the method: as §1
Experiment [20] concerns PC26. The gist of the method: as §1
Potency is the fitted concentration of half-maximal effect.

As to `CN(CCOc1ccc(CC2SC(=O)NC2=O)cc1)c1ccccn1` (stereo not given), the Potency entry in experiment [1], in experiment [2], in experiment [3], in experiment [4], in [5] and in experiment [6] was “inactive” each time. Also, the Potency entry in experiment [7], in [8], in [9], in experiment [10], in experiment [11] and in experiment [12] was “inactive” in each case. Moreover, the Potency entry in [13], in [14], in experiment [15], in experiment [16], in experiment [17] and in [18] was “inactive” in each case. Moreover, the Potency result in experiment [19] and in experiment [20] was “inactive” in each case.

In the case of `Cc1cccc(Nc2ccncc2S(=O)(=O)NC(=O)NC(C)C)c1`, the Potency result in experiment [1], in [2], in experiment [3], in [4], in experiment [5] and in experiment [6] was “inactive” in each case. Also, the Potency result in [7], in experiment [8], in experiment [9], in [10], in experiment [11] and in experiment [12] was “inactive” throughout. The Potency entry in [13], in experiment [14], in experiment [15], in experiment [16], in [17] and in experiment [18] was “inactive” throughout. Moreover, the Potency entry in [19] and in experiment [20] was “inactive” in each case.

With `Nc1nc(N)c2nc(CNc3ccc(C(=O)NC(CCC(=O)O)C(=O)O)cc3)cnc2n1` (stereo not given), the Potency entry in experiment [1], in [2], in [3], in experiment [4], in [5] and in experiment [6] was “inactive” in each case. In addition, the Potency result in experiment [7], in experiment [8], in [9], in [10], in experiment [11] and in experiment [12] was “inactive” throughout. In addition, the Potency result in experiment [13], in experiment [14], in experiment [15], in experiment [16], in experiment [17] and in experiment [18] was “inactive” each time. Also, the Potency result in experiment [19] and in experiment [20] was “inactive” in each case.

As to `Cc1ncc([N+](=O)[O-])n1CCO`, the Potency entry in [1], in [2], in [3], in experiment [4], in [5] and in experiment [6] was “inactive” throughout. The Potency entry in experiment [7], in experiment [8], in experiment [9], in [10], in experiment [11] and in experiment [12] was “inactive” in each case. For the same compound, the Potency result in [13], in experiment [14], in experiment [15], in experiment [16], in experiment [17] and in [18] was “inactive” throughout. The Potency entry in [19] and in [20] was “inactive” throughout.

Turning to `O=NN(CCCl)C(=O)NC1CCCCC1`, the Potency entry in experiment [1], in experiment [2], in experiment [3], in [4], in experiment [5] and in experiment [6] was “inactive” in each case. In addition, the Potency result in experiment [7], in experiment [8], in experiment [9], in experiment [10], in experiment [11] and in [12] was “inactive” throughout. Besides, the Potency result in experiment [13], in experiment [14], in [15], in experiment [16], in experiment [17] and in experiment [18] was “inactive” each time. Moreover, the Potency result in [19] and in experiment [20] was “inactive” in each case.

As for `COc1ccc2cc3[n+](cc2c1OC)CCc1cc2c(cc1-3)OCO2`, the Potency in experiment [1] was 953 nM (active); in experiment [2] it was 953 nM (active); in experiment [3], 953 nM (active); in experiment [4] it was 891 nM (active); in experiment [5] it was 849 nM (active); in experiment [6], 1.07 µM (active). The Potency in experiment [7] is 1.35 µM (active); in [8], 794 nM (active); in experiment [9] it was 1.41 µM (active); in experiment [10], 708 nM (active); in [11] it was 675 nM (active); in experiment [12], 1.78 µM (active). Further, the Potency in [13] is 1.12 µM (active); in experiment [14], 3.16 µM (active); in experiment [15] it was 1.26 µM (active); in experiment [16] it was 562 nM (active); in [17] it was 447 nM (active); in experiment [18] it was 1 µM (active). In addition, the results for the Potency in [19] and in experiment [20] were 2.24 µM (active) and 1.9 µM (active), respectively.

Regarding `COC(=O)Nc1nc2ccc(Sc3ccccc3)cc2[nH]1`, the Potency result in experiment [1], in experiment [2], in experiment [3], in [4], in experiment [5] and in experiment [6] was “inactive” in each case. The Potency entry in [7], in [8], in experiment [9], in experiment [10], in experiment [11] and in experiment [12] was “inactive” throughout. Further, the Potency entry in [13], in [14], in experiment [15], in [16], in [17] and in [18] was “inactive” in each case. Moreover, the Potency entry in [19] and in experiment [20] was “inactive” in each case.

Regarding `Cc1noc(NS(=O)(=O)c2ccc(N)cc2)c1C`, the Potency entry in experiment [1], in experiment [2], in [3], in [4], in [5] and in [6] was “inactive” each time. Moreover, the Potency entry in experiment [7], in [8], in experiment [9], in experiment [10], in [11] and in experiment [12] was “inactive” each time. The Potency entry in experiment [13], in experiment [14], in [15], in experiment [16], in experiment [17] and in experiment [18] was “inactive” throughout. For the same compound, the Potency result in [19] and in [20] was “inactive” throughout.

As for `CCN(C)C(=O)Oc1cccc([C@H](C)N(C)C)c1`, the Potency entry in experiment [1], in [2], in [3], in experiment [4], in experiment [5] and in [6] was “inactive” throughout. The Potency result in [7], in experiment [8], in [9], in [10], in [11] and in [12] was “inactive” throughout. The Potency entry in experiment [13], in experiment [14], in experiment [15], in [16], in [17] and in experiment [18] was “inactive” in each case. The Potency entry in experiment [19] and in [20] was “inactive” in each case.

Turning to `Nc1nc(N)nc(-c2cc(Cl)ccc2Cl)n1`, the Potency result in [1], in [2], in experiment [3], in [4], in [5] and in experiment [6] was “inactive” each time. In addition, the Potency entry in experiment [7], in experiment [8], in experiment [9], in experiment [10], in [11] and in experiment [12] was “inactive” in each case. Moreover, the Potency entry in experiment [13], in [14], in [15], in [16], in experiment [17] and in [18] was “inactive” in each case. Besides, the Potency result in experiment [19] and in [20] was “inactive” throughout.

Consider `COc1ncnc(NS(=O)(=O)c2ccc(N)cc2)c1OC`, for which the Potency entry in experiment [1], in experiment [2], in experiment [3], in [4], in [5] and in experiment [6] was “inactive” throughout. In addition, the Potency result in [7], in experiment [8], in experiment [9], in experiment [10], in experiment [11] and in experiment [12] was “inactive” throughout. Further, the Potency result in [13], in experiment [14], in [15], in [16], in experiment [17] and in experiment [18] was “inactive” throughout. Moreover, the Potency entry in [19] and in [20] was “inactive” in each case.

As to `CCc1c2c(nc3ccc(OC(=O)N4CCC(N5CCCCC5)CC4)cc13)-c1cc3c(c(=O)n1C2)COC(=O)[C@]3(O)CC`, the Potency entry in experiment [1], in experiment [2], in experiment [3], in experiment [4], in experiment [5] and in [6] was “inactive” in each case. The Potency result in experiment [7], in experiment [8], in experiment [9], in experiment [10], in experiment [11] and in experiment [12] was “inactive” each time. The Potency result in [13], in experiment [14], in [15], in [16], in experiment [17] and in experiment [18] was “inactive” throughout. In addition, the Potency entry in experiment [19] and in experiment [20] was “inactive” in each case.

Turning to `O=S(=O)(O)CCS`, the Potency entry in experiment [1], in [2], in experiment [3], in experiment [4], in experiment [5] and in [6] was “inactive” in each case. For the same compound, the Potency entry in [7], in experiment [8], in experiment [9], in [10], in experiment [11] and in experiment [12] was “inactive” throughout. Besides, the Potency result in experiment [13], in experiment [14], in [15], in [16], in experiment [17] and in [18] was “inactive” throughout. Further, the Potency entry in experiment [19] and in experiment [20] was “inactive” each time.
